Reference: PubChem BioAssay (EPA / NIEHS)
Inconclusive results are not listed. Active and inactive are the calls of the source. How the source made its calls, unless noted: active means hit-call score of the fitted dose curve at least 0.9, where 1 is the maximum; inactive means score below 0.9.

Key:
[1] = molecular target: Cellular tumor antigen p53 (Homo sapiens) (UniProt P04637); experiment: TOX21_p53_BLA_p2_ratio: Tox21 HCT-116 p53 Agonism Beta-lactamase Assay, Ratio, Phase 2 (AID 2283592; active means hit-call score of the fitted dose curve at least 0.9, where 1 is the maximum)
In short: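 DMSO-normalized, positive-direction endpoint derived from the 460 nm/530 nm FRET ratio in HCT116 p53 beta-lactamase reporter cells exposed 16 h at 37C and loaded with CCF4-AM for 2 h.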

[2] = molecular target: Cellular tumor antigen p53 (Homo sapiens) (UniProt P04637); experiment: TOX21_p53_BLA_p3_ratio: Tox21 HCT-116 p53 Agonism Beta-lactamase Assay, Ratio, Phase 3 (AID 2283596; active means hit-call score of the fitted dose curve at least 0.9, where 1 is the maximum)
In short: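 Cells were seeded at 4000/well, rested 5 h at 37C, then dosed with DMSO compound solutions (217-fold dilution) for 16 h. CCF4-AM substrate was loaded for 2 h at room temperature, and the 460/530 nm emission ratio was fitted for gain of signal versus DMSO.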

[3] = molecular target: Cellular tumor antigen p53 (Homo sapiens) (UniProt P04637); experiment: TOX21_p53_BLA_p5_ratio: Tox21 HCT-116 p53 Agonism Beta-lactamase Assay, Ratio, Phase 5 (AID 2283599; active means hit-call score of the fitted dose curve at least 0.9, where 1 is the maximum)
In short: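 Beta-lactamase reporter ratio (blue 460 nm over green 530 nm, 405 nm excitation) after 2 h CCF4-AM loading, in HCT-116 cells exposed 16 h at 37 C to compounds pinned at 217-fold dilution. Increases relative to DMSO baseline scored.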

[4] = molecular target: Cellular tumor antigen p53 (Homo sapiens) (UniProt P04637); experiment: TOX21_p53_BLA_p4_ratio: Tox21 HCT-116 p53 Agonism Beta-lactamase Assay, Ratio, Phase 4 (AID 2283601; active means hit-call score of the fitted dose curve at least 0.9, where 1 is the maximum)
In short: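 Signal is the blue/green (460nm/530nm) ratio of cleaved versus uncleaved CCF4-AM substrate, read after 2 h substrate loading. Cells were HCT116 carrying the p53-responsive beta-lactamase reporter, dosed 16 h at 37C, 5% CO2; CellTiter-Glo measured in parallel.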

[5] = STM_H9_OrnCyssISnorm_ratio: Stemina devTOX quickPredict H9 human embryonic stem cell (hESC)-based Assay for Ornithine (ORN):Cystine (CYSS) Ratio (AID 2283714; active means hit-call score of the fitted dose curve at least 0.9, where 1 is the maximum)
In short: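 Ratio of internal-standard-normalized ornithine to cystine, measured by UPLC-HRMS in spent media from the last 24 h. H9 cells kept pluripotent, dosed 72 h with daily media and compound renewal; DMSO 0.1% serves as baseline.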

[6] = CCTE_Harrill_HTTr_Viability_MCF7: CCTE's 6-hour Cell Viability Assessment for the High-Throughput Transcriptomics (HTTr) Platform, in MCF-7 cells cultured in DMEM + 10% fetal bovine serum, Harrill Lab (AID 2284010)
In short: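 Read-out is propidium iodide gain of signal by high-content imaging, reflecting membrane integrity loss. Measurements are taken 6 h after dosing, eight concentrations per chemical, with DMSO serving as baseline for bidirectional curve fitting.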

[7] = CCTE_Harrill_HTTr_Apoptosis_MCF7: CCTE's 6-hour Apoptosis Assessment for the High-Throughput Transcriptomics (HTTr) Platform, in MCF-7 cells cultured in DMEM + 10% fetal bovine serum, Harrill Lab (AID 2284011)
In short: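 Apoptosis in MCF-7 cells grown in DMEM with 10% fetal bovine serum was scored after a six hour exposure by high content imaging of caspase-3/7 activation (CellEvent Caspase 3/7 Green), with DMSO serving as negative control and baseline.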

[8] = CCTE_Harrill_HTTr_CellCount_MCF7: CCTE's Cell Proliferation Assessment for the High-Throughput Transcriptomics (HTTr) Platform, Harrill Lab (AID 2284012; active means hit-call score of the fitted dose curve at least 0.9, where 1 is the maximum;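 further: cells exposed to compound for six hours; intended direction is loss of nuclei count meaning fewer cells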)
In short: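 Cell count served as viability reporter: loss of Hoechst-stained nuclei, counted by high content imaging, marks decreased growth or survival. Exposure was 6 h in MCF-7 cells across eight concentrations, with DMSO as baseline.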

PGR (gene 5241) [9] = molecular target: PGR (gene 5241) (UniProt P06401); experiment: TOX21_PR_BLA_Followup_Agonist_ratio: Tox21 HEK293 Progesterone Receptor (PR) Agonism Beta-lactamase Follow-Up Assay, Ratio (AID 2283933; active means hit-call score of the fitted dose curve at least 0.9, where 1 is the maximum)
In short: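 Cells were seeded and held 6 hr before compound addition, exposed for 16 hr at 37C, then given FRET substrate for 2 hr at room temperature. Agonism was scored from the blue/green substrate cleavage ratio against DMSO controls.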

PGR (gene 5241) [10] = molecular target: PGR (gene 5241) (UniProt P06401); experiment: TOX21_PR_BLA_Followup_Antagonist_ratio: Tox21 HEK293 Progesterone Receptor (PR) Antagonism Beta-lactamase Follow-Up Assay, Ratio (AID 2283934; active means hit-call score of the fitted dose curve at least 0.9, where 1 is the maximum;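 further: PR-UAS-bla HEK293T cells stimulated with 1 nM R5020 agonist for 16 hr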)
In short: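 Cells are plated, rested 6 hr, then dosed with test compound in DMSO and challenged with 1 nM promegestone. After 16 hr incubation, substrate loading for 2 h at room temperature precedes fluorescence reading; viability is measured in the same wells.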

PGR (gene 5241) [11] = molecular target: PGR (gene 5241) (UniProt P06401); experiment: TOX21_PR_LUC_Followup_Agonist: Tox21 HEK293 Progesterone Receptor (PR) Agonism Luciferase Follow-Up Assay (AID 2283937)
In short: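 Seed HEK293-PR-A-luc cells, wait 5 h, add compounds in DMSO, incubate 16 h at 37C, add ONE-Glo, read luminescence after 30 min. Activity is increase over DMSO controls; run with a viability counter-screen.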

PGR (gene 5241) [12] = molecular target: PGR (gene 5241) (UniProt P06401); experiment: TOX21_PR_LUC_Followup_Antagonist: Tox21 HEK293 Progesterone Receptor (PR) Antagonism Luciferase Follow-Up Assay (AID 2283938; active means hit-call score of the fitted dose curve at least 0.9, where 1 is the maximum;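 further: curve fitted upward as signal gain over DMSO baseline despite antagonist label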)
In short: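 Luciferase reporter in HEK293-PR-A-luc cells: 16 h compound treatment at 37C, ONE-Glo luminescence detection, DMSO as negative control and baseline.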

THRA (gene 7067) = THRA (gene 7067) (UniProt P10827); experiment: TOX21_TRA_COA_Agonist_Followup_ratio: Tox21 Thyroid Hormone Receptor alpha Agonism through Coactivator Recruitment Follow-Up Assay, Ratio (AID 2283948)
In short: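 Agonist-mode biochemical TR-FRET with TRα LBD and SRC-2 coactivator peptide; activity expressed as percent of T3 response over DMSO baseline.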

THRB (gene 7068) [13] = molecular target: THRB (gene 7068) (UniProt P10828); experiment: TOX21_TRB_BLA_Agonist_Followup_ratio: Tox21 Thyroid Hormone Receptor beta Agonism Beta-lactamase (BLA) Follow-Up Assay, Ratio (AID 2283954; active means hit-call score of the fitted dose curve at least 0.9, where 1 is the maximum)
In short: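 Agonist mode: compounds (11-point, triplicate) incubated 18 h with HEK293T cells carrying GAL4-DBD/human TRβ-LBD and UAS-β-lactamase. Blue/green (460/530 nm) FRET ratio read after 2 h CCF4-AM loading; CellTiter-Glo viability run in the same plates.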

THRB (gene 7068) [14] = molecular target: THRB (gene 7068) (UniProt P10828); experiment: TOX21_TRB_COA_Agonist_Followup_ratio: Tox21 Thyroid Hormone Receptor beta Agonism through Coactivator Recruitment Follow-Up Assay, Ratio (AID 2283963)
In short: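 Cell-free TR-FRET coactivator recruitment: GST-tagged TRβ LBD (5.0 nM) with 0.10% BSA incubated with compound, then fluorescein-SRC-2 peptide (200 nM) and Tb-anti-GST antibody (2 nM) added. 520:495 nm ratio normalized to DMSO (0%) and T3 (100%).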

[15] = molecular target: Retinoic acid receptor RXR-alpha (Homo sapiens) (UniProt P19793); experiment: TOX21_TR_RXR_BLA_Agonist_Followup_ratio: Tox21 Thyroid Hormone Receptor beta Retinoid X Receptor alpha (RXRa) Agonism Beta-lactamase (BLA) Follow-Up Assay, Ratio (AID 2283968; active means hit-call score of the fitted dose curve at least 0.9, where 1 is the maximum)
In short: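 Cells were first allowed to attach for 5 h, after which compounds in DMSO were pinned at 11 concentrations and incubated 16 h at 37C. LiveBLAzer CCF4-AM substrate was then added for 2 h at room temperature before reading 460 and 530 nm fluorescence.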

[16] = tested on: Brachyury (BRA) Protein Expression, Deisenroth Lab, TBXT (gene 6862); experiment: CCTE_Deisenroth_DEVTOX-GLR_legacy_Bra: (Legacy) CCTE's DevTox GLR-Endo Assay Evaluation of Brachyury (BRA) Protein Expression, Deisenroth Lab (AID 2284329)
In short: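 Percent Bra-positive cells, scored by high-content imaging against a threshold of 5x BMAD over the undifferentiated control median, with the 0.2% DMSO median subtracted. RUES2-GLR cultures were dosed twice at 24 h intervals across a 48 h differentiation, at 1 nM–200 uM in ten steps, with n=4 replicates.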

[17] = CCTE_Deisenroth_DEVTOX-GLR_legacy_CellCount: (Legacy) Viability Assessment in CCTE's DevTox GLR-Endo Assay, Deisenroth Lab (AID 2284331); conditions: actives raise or lower the signal
In short: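 Human pluripotent RUES2-GLR cells differentiated 48 h with two 24-h-interval exposures, 10-point 1 nM–200 uM series, 0.2% DMSO. Fixed nuclei counted by high-content imaging (5 fields/well); bidirectional fit vs DMSO, n≥4.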

[18] = tested on: SRY-box transcription factor 17 (SOX17) Protein Expression, Deisenroth Lab, SOX17 (gene 64321); experiment: CCTE_Deisenroth_DEVTOX-GLR_legacy_Sox17: (Legacy) CCTE's DevTox GLR-Endo Assay Evaluation of SRY-box transcription factor 17 (SOX17) Protein Expression, Deisenroth Lab (AID 2284341); conditions: actives raise or lower the signal
In short: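 RUES2-GLR human pluripotent cells differentiated toward endoderm for 48 h, dosed twice at 24 h intervals (1 nM–200 uM, 10 points). Imaging gives % SOX17+ cells (intensity >5x BMAD above pluripotent control median); bidirectional fit versus 0.2% DMSO.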

[19] = tested on: SRY-box transcription factor 2 (SOX2) Protein Expression, Deisenroth Lab, SOX2 (gene 6657); experiment: CCTE_Deisenroth_DEVTOX-GLR_legacy_Sox2: (Legacy) CCTE's DevTox GLR-Endo Assay Evaluation of SRY-box transcription factor 2 (SOX2) Protein Expression, Deisenroth Lab (AID 2284346)
In short: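 Percent Sox2-positive cells was scored by high-content imaging of 5 fields per well. Positivity cutoff was 5x BMAD over the directed endoderm control, and the DMSO median was subtracted. Cells were RUES2-GLR, dosed twice at 24-h intervals over 48 h of differentiation (1 nM-200 uM).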

[20] = tested on: SRY-box transcription factor 2 (SOX2) Protein Expression, Deisenroth Lab, SOX2 (gene 6657); experiment: CCTE_Deisenroth_DEVTOX-GLR_Endo_SOX2: CCTE's DevTox GLR-Endo Assay Evaluation of SRY-box transcription factor 2 (SOX2) Protein Expression, Deisenroth Lab (AID 2284412; active means hit-call score of the fitted dose curve at least 0.9, where 1 is the maximum)
In short: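 Endpoint is percent SOX2-positive cells (SOX2+ count/total cells) minus 0.2% DMSO control, from high-content imaging of fixed, nuclear-stained RUES2-GLR cells. Dosing twice at 24 h intervals over 48 h differentiation, 1 nM–200 uM in 10 points.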

[21] = tested on: SRY-box transcription factor 17 (SOX17) Protein Expression, Deisenroth Lab, SOX17 (gene 64321); experiment: CCTE_Deisenroth_DEVTOX-GLR_Endo_SOX17: CCTE's DevTox GLR-Endo Assay Evaluation of SRY-box transcription factor 17 (SOX17) Protein Expression, Deisenroth Lab (AID 2284413)
In short: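 RUES2-GLR human pluripotent cells were seeded 24 h, then differentiated toward endoderm for 48 h with two chemical exposures 24 h apart (10-point series, 1 nM - 200 uM). Nuclei-stained fixed cells were imaged; endpoint is percent change in SOX17+ cells versus 0.2% DMSO.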

[22] = tested on: Brachyury (BRA) Protein Expression, TBXT (gene 6862); experiment: CCTE_Deisenroth_DEVTOX-GLR_Endo_BRA: CCTE's DevTox GLR-Endo Assay Evaluation of Brachyury (BRA) Protein Expression, Deisenroth Lab (AID 2284417)
In short: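 RUES2-GLR pluripotent cells differentiated 48 h with two chemical exposures 24 h apart, 10-point range 1 nM - 200 uM. Percentage of BRA+ cells per total count by high-content imaging, minus 0.2% DMSO control.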

[23] = CCTE_Deisenroth_DEVTOX-GLR_Endo_CellCount: Viability Assessment in CCTE's DevTox GLR-Endo Assay, Deisenroth Lab (AID 2284420)
In short: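 Measured 48 h after dosing: fluorescent nuclei counted by imaging in human RUES2-GLR cells under defined differentiation media, tested at 1 nM - 200 uM. Values are percent cell-count change relative to 0.2% DMSO.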

[24] = tested on: SRY-box transcription factor 17 (SOX17) Protein Expression, Deisenroth Lab, SOX17 (gene 64321); experiment: CCTE_Deisenroth_DEVTOX-GLR_Pluri_SOX17: CCTE's DevTox GLR-Pluri Assay Evaluation of SRY-box transcription factor 17 (SOX17) Protein Expression, Deisenroth Lab (AID 2284427; active means hit-call score of the fitted dose curve at least 0.9, where 1 is the maximum)
In short: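 Using an inducible fluorescent SOX17 reporter in human pluripotent RUES2-GLR cells, compounds (1 nM - 200 uM) were given twice over 48 h differentiation. Percent SOX17+ cells minus DMSO control came from high-content image analysis.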

[25] = tested on: SRY-box transcription factor 2 (SOX2) Protein Expression, Deisenroth Lab, SOX2 (gene 6657); experiment: CCTE_Deisenroth_DEVTOX-GLR_Pluri_SOX2: CCTE's DevTox GLR-Pluri Assay Evaluation of SRY-box transcription factor 2 (SOX2) Protein Expression, Deisenroth Lab (AID 2284428)
In short: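 Percent SOX2+ RUES2-GLR cells, determined by fluorescence microscopy after 48 h and two 24-h-interval chemical exposures spanning 1 nM–200 uM, served as the endpoint. Values are expressed relative to 0.2% DMSO; total cell counts assessed viability.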

[26] = CCTE_Deisenroth_DEVTOX-GLR_Pluri_CellCount: Viability Assessment in CCTE's DevTox GLR-Pluri Assay Evaluation of Total Cell Counts, Deisenroth Lab (AID 2284430)
In short: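 Cytotoxicity readout: fluorescent nuclei counts by high-content imaging, expressed as percent change relative to 0.2% DMSO. Human RUES2-GLR pluripotent line differentiated 48 h, dosed twice at 24-h intervals across 1 nM - 200 uM (10 points).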

Measured: AC50

PGR (gene 5241), sequence (P06401 whole entry, looked up): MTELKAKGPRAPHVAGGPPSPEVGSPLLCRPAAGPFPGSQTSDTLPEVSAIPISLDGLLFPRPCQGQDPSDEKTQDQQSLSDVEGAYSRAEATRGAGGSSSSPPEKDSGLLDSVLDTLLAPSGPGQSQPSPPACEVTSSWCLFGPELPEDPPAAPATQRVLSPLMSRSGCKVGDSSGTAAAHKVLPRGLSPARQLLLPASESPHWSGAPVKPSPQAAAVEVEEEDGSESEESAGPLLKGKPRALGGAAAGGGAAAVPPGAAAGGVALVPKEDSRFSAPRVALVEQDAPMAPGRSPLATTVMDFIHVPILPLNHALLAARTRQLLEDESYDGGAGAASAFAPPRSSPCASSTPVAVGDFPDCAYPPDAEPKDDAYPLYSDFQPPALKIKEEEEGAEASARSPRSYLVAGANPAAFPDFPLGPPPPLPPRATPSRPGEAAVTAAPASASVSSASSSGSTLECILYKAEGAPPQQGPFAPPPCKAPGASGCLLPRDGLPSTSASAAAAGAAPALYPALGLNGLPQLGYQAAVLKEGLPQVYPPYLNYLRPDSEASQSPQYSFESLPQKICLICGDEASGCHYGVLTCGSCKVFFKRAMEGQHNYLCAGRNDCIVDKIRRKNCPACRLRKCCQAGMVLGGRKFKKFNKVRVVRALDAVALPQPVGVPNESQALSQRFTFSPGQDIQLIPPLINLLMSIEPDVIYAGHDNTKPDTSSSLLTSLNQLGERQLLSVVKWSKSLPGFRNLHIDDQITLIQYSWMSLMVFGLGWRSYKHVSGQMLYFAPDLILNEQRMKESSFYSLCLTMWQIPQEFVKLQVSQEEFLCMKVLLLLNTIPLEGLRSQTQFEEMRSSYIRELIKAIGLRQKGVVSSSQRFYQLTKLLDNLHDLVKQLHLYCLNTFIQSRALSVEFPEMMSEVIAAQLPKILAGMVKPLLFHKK
Cellular tumor antigen p53 (Homo sapiens), sequence (P04637 whole entry, looked up): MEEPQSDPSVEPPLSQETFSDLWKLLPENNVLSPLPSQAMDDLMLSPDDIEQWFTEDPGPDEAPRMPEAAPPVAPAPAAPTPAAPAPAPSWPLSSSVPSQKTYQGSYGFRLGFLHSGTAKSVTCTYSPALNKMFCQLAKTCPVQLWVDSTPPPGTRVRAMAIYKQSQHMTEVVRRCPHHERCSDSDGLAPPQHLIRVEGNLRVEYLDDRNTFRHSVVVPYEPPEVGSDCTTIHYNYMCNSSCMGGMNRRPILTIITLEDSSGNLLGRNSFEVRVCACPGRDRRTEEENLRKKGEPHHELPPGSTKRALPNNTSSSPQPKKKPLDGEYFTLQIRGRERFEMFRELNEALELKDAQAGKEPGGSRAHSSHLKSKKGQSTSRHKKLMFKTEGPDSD
THRB (gene 7068), sequence (P10828 whole entry, looked up, the tested form may be a part): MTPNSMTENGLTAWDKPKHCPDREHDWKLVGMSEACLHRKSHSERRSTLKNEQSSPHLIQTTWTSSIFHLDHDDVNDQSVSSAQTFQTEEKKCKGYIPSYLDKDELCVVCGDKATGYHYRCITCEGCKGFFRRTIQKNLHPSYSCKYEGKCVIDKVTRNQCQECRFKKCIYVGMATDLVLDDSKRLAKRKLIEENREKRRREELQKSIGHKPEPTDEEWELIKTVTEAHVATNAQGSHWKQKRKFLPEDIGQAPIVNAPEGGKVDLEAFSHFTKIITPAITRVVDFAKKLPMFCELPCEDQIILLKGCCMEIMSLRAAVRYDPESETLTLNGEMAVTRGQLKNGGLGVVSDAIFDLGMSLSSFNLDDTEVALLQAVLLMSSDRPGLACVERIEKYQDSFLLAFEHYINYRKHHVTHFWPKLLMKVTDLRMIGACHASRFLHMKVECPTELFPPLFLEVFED
Retinoic acid receptor RXR-alpha (Homo sapiens), sequence (P19793 whole entry, looked up): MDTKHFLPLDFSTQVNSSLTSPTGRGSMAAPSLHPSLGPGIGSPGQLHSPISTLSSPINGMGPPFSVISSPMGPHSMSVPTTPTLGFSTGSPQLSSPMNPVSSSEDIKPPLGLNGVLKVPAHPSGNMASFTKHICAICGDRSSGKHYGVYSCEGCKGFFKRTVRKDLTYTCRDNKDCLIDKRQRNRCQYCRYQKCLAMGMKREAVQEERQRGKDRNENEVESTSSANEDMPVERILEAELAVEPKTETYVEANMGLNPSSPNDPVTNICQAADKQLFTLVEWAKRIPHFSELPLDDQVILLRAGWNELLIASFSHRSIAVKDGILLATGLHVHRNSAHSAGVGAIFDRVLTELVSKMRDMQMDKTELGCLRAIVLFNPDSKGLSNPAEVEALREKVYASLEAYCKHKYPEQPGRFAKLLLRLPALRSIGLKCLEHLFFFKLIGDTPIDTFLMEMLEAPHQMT
THRA (gene 7067), sequence (P10827 whole entry, looked up, the tested form may be a part): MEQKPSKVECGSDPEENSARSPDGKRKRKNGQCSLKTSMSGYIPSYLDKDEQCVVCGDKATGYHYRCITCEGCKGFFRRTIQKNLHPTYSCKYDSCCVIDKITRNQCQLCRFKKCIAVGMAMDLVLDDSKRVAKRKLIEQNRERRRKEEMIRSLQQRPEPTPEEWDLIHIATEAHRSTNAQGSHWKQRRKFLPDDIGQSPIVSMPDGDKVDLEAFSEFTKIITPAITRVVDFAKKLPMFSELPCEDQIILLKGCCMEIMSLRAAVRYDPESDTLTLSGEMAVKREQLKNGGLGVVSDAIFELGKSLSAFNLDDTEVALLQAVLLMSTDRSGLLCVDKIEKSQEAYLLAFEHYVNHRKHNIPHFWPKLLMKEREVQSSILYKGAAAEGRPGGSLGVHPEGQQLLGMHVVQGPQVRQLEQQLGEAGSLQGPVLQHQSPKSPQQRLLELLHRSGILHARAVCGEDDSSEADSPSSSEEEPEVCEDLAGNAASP

COC(=O)C(C)(C)C
inactive: [1] | [2] | [3] | [4]

O=C(c1ccccc1)C1(O)CCCCC1
inactive: [5] | [6] | [7] | [8]

CCOC(=O)C1=C(C)NC(C)=C(C(=O)OC)C1c1cccc(Cl)c1Cl (stereo not given)
active: PGR (gene 5241) [10] 14.7 µM | PGR (gene 5241) [12] 13.4 µM
inactive: PGR (gene 5241) [9] | PGR (gene 5241) [11]

O=C(O)CCNC(=O)c1ccccc1
active: THRA (gene 7067) 15.2 µM | THRB (gene 7068) [13] 12.6 µM | THRB (gene 7068) [14] 16.1 µM
inactive: [15]

NC(=O)N1c2ccccc2CC(=O)c2ccccc21
inactive: [6] | [7] | [8]

CC1(C)S[C@@H]2[C@H](NC(=O)Cc3ccccc3)C(=O)N2[C@H]1C(=O)O
inactive: [16] | [17] | [18] | [19] | [20] | [21] | [22] | [23] | [24] | [25] | [26]
